The list is not random: actives were taken first. Their share in the collection is about 1.5%.
ARNT-TACC3 inh = disrupts binding between human ARNT and TACC3; AlphaScreen His-ARNT PAS-B/GST-TACC3 binding, luminescence; TACC3 fragment carries E629A point mutation; 390,000 compounds, 0.66% hits; AID 623870; inhibition, % at 9.99 µM;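 active = mean inhibition of replicates at least 50% and at least half of replicates each reaching 50%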
sPLA2-III inh = Inhibits HGIII-sPLA2 liposome hydrolysis, primary screen | 370,000 compounds, 0.56% hits | inhibition, % at 12.2 µM | AID 743126 | QFRET BODIPY PC-A2 liposome hydrolysis, fluorescence;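 active = inhibition above mean plus 3 SD of compounds lying within the high and low control bounds, cut at about 19% in these data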
Target sequence (Q9NZ20 whole entry, looked up): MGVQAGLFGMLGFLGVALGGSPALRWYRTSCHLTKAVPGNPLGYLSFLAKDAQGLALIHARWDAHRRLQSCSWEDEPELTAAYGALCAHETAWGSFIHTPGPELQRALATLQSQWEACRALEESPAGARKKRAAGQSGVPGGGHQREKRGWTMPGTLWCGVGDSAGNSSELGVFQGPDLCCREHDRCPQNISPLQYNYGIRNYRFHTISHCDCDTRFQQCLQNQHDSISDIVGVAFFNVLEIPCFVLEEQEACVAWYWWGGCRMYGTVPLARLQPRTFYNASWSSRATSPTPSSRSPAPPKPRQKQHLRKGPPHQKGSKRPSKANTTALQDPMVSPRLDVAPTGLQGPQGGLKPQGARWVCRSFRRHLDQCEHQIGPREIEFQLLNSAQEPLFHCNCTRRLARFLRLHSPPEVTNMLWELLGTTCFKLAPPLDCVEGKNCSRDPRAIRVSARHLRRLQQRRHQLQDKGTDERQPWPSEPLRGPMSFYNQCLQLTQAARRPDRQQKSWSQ
AI-2 QS mod = Vibrio harveyi AI-2 quorum sensing modulation. activity change, % at 7.5 µM. 300,000 compounds, 0.4% hits. Vibrio harveyi JMH597 AI-2 luminescence/OD600 ratio, 9 h; active compounds read low; strain lacks LuxN and CqsS sensors; 0 = neutral-control median; in the data active = activity change below about -75%, passing the limit was not always enough;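 also: luminescence divided by OD600 gain over 9 h not by final OD600 alone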
Rin1 Abl inh = inhibitors of human Rin1-Abl protein interaction; P00519+Q13671; TR-FRET Rin1/Abl binding, biochemical; 360,000 compounds, 0.4% hits; inhibition, % at 7.35 µM; in the data active = inhibition above about 5%, passing the limit was not always enough
ARNT Alpha ctr = interferes with AlphaScreen signal, flagging false ARNT-TACC3 hits. shares compounds with ARNT-TACC3 inh. His-ARNT PASB-GST AlphaScreen artifact counter-screen, luminescence. AC50, µM (highest dose often 68 µM). 1,200 compounds, 50% hits. AID 651705;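 active = every separate test run was called active for a drop in luminescence, with AC50 within twice the top valid dose, actives reach about 71 µM in these data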
Numbers stand for hits; – = inactive; · = not tested or not shown; + = active, no number.

SMILES | ARNT-TACC3 inh | sPLA2-III inh | AI-2 QS mod | Rin1 Abl inh | ARNT Alpha ctr
C[C@H](CO)N1C[C@H](C)[C@@H](CN(C)S(C)(=O)=O)OCCCC[C@H](C)Oc2ccc(NC(=O)Nc3ccccc3)cc2C1=O | – | · | · | · | ·
COc1ccc(S(=O)(=O)n2oc(=O)cc2-c2ccccc2)cc1OC | + | – | – | – | 7.84µM
Cc1ccc(-n2c(-c3ccc(Br)cc3)c[n+]3c2CCc2ccc4cccnc4c2-3)cc1 | 59 | – | – | – | –
CC(=O)NC(c1cc(Cl)c2cccnc2c1O)C(C)C (stereo not drawn) | 58 | – | · | – | 38µM
Cc1ccc(C)c(-n2c(SCC(N)=O)nnc2-c2ccccn2)c1 | 57.2 | – | – | – | –
O=C(N/N=C\c1ccccn1)c1cccc(C(=O)N/N=C\c2ccccn2)n1 | – | – | – | – | ·
C[C@H]1CN([C@@H](C)CO)C(=O)Cc2cc(NC(=O)Nc3cccc4ccccc34)ccc2O[C@@H]1CN(C)Cc1ccc(Oc2ccccc2)cc1 | 61.2 | · | · | · | 34.2µM
CN(C)CC(=O)N[C@H]1CC[C@@H](CCn2cc(CN(C)C)nn2)O[C@H]1CO | – | · | · | · | ·
C[C@H]1CN([C@@H](C)CO)C(=O)c2cc(NS(=O)(=O)c3ccc(Cl)cc3)ccc2O[C@H]1CN(C)C(=O)NC1CCCCC1 | – | · | · | · | ·
O=C(NCc1ccccn1)c1c(-c2ccccc2)sc2ccccc12 | 58.9 | – | · | – | –
CCN(CC)C(=O)[C@H]1C[C@H](CC(=O)NCc2ccc(OC)c(OC)c2)C(=O)N2CCc3c([nH]c4ccc(Cl)cc34)[C@]12C | 27 | – | · | – | –
COCCNc1nnc(Cc2ccc(OC)c(OC)c2)c(=O)[nH]1 | – | – | – | – | ·
O=S(=O)(N[C@H]1CC[C@@H](CCn2cc(-c3ccccn3)nn2)O[C@@H]1CO)c1cccc(F)c1 | 67.7 | · | · | · | 33.6µM
CCN(CC)C(=O)CSc1nc2ccccc2c(=O)n1-c1cccc(OC)c1 | – | – | – | – | ·
O=S(=O)(N[C@@H]1CC[C@@H](CCn2cc(-c3ccccn3)nn2)O[C@@H]1CO)c1cccc(F)c1 | 94.1 | · | · | · | 46.7µM
Cc1cc(NS(=O)(=O)c2ccc(NC(=O)COc3ccccc3Cl)cc2)no1 | – | – | – | – | ·
COc1ccc(Cc2nnc(NN)[nH]c2=O)cc1OC | + | – | – | – | 26.5µM
COc1ccc(S(=O)(=O)N(C)C[C@H]2Oc3ncc(/C=C/c4ccccc4)cc3C(=O)N([C@@H](C)CO)C[C@@H]2C)cc1 | – | · | · | · | ·
Cc1cc(C(=O)N/N=C/c2c(CO)cnc(C)c2O)c2ccccc2n1 | 61 | – | – | – | 20µM
C[C@@H]1CCCCO[C@H](CN(C)Cc2ccc(C(=O)O)cc2)[C@H](C)CN([C@H](C)CO)C(=O)c2cc(NC(=O)CCCN(C)C)ccc2O1 | – | · | · | · | ·
C[C@H]1CN([C@@H](C)CO)C(=O)Cc2cc(NC(=O)Nc3cccc4ccccc34)ccc2O[C@H]1CN(C)CC1CCCCC1 | 51.9 | · | · | · | –
O=C(Nc1ccccc1C(F)(F)F)c1cnccn1 | – | – | – | – | ·
COc1ccc(CN(C)C[C@@H]2Oc3ccc(NC(=O)Cn4cnnn4)cc3C(=O)N([C@@H](C)CO)C[C@H]2C)cc1 | 53.8 | · | · | · | –
O=C(Nc1nnc(-c2ccncc2)o1)c1ccccc1 | 51.6 | – | – | – | –
Brc1ccc(CSc2nnc(-c3ccco3)o2)cc1 | – | – | – | – | ·
SMILES | ARNT-TACC3 inh | sPLA2-III inh | AI-2 QS mod | Rin1 Abl inh | ARNT Alpha ctr
COc1ccc(C2CC(=O)Oc3c(C(CCN4CCCCC4)c4ccc(N(C)C)cc4)c(OC)cc(OC)c32)cc1 (stereo not drawn) | 39.2 | – | – | – | 17.1µM
O=C(O)c1ccccc1C(=O)Nc1ccc(Oc2cccc3ccccc23)cc1 | – | – | – | – | ·
CCCCNC(=O)CCC(=O)N1CCN(C(c2ccccc2)c2ccccc2)CC1 | 49.5 | – | – | – | –
O=C(NNC(=O)c1cc(Br)ccc1Cl)c1csc(N2CCOCC2)n1 | – | – | – | – | ·
C[C@@H]1CN([C@H](C)CO)C(=O)c2cc(NC(=O)Cc3ccccc3)ccc2O[C@@H]1CN(C)C(=O)Nc1ccc2c(c1)OCO2 | – | · | · | · | ·
O=C(Cc1ccc(Cl)cc1)N/N=C/c1ccccc1 | – | – | – | – | ·
Cc1cccc(S(=O)(=O)N[C@H]2CC[C@H](CCn3cc(-c4ccccn4)nn3)O[C@H]2CO)c1 | 90.2 | · | · | · | 56.7µM
O=C(NCCCn1ccnc1)C(=O)NCC1OCCN1S(=O)(=O)c1ccccc1 (stereo not drawn) | 56.7 | – | – | – | 61.7µM
